Laboratory results: the supplement of paper PMC7724964

T1: CAPN2 513-700 EF-hand_8 (domain begin residue: 513, domain end residue: 700), P17655
T1 chain: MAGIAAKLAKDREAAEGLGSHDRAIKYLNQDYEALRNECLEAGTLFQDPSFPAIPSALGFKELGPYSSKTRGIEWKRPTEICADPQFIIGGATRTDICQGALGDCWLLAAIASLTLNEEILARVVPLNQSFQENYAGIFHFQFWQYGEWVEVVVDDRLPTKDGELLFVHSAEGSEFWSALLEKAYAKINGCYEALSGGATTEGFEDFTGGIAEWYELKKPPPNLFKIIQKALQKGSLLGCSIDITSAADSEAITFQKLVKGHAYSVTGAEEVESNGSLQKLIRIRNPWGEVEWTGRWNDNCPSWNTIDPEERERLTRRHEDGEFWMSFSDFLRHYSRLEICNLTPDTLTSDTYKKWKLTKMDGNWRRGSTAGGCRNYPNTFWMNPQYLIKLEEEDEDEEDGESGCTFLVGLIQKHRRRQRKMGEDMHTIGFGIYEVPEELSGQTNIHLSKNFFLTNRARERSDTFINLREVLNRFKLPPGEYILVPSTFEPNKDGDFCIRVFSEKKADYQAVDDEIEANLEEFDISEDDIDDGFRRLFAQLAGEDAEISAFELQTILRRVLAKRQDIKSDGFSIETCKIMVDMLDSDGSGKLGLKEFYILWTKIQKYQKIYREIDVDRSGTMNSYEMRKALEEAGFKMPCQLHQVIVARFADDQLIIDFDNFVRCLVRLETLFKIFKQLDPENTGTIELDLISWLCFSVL

T2: ARID4A 568-634 Tudor-knot (domain begin residue: 568, domain end residue: 634), P29374
T2 chain: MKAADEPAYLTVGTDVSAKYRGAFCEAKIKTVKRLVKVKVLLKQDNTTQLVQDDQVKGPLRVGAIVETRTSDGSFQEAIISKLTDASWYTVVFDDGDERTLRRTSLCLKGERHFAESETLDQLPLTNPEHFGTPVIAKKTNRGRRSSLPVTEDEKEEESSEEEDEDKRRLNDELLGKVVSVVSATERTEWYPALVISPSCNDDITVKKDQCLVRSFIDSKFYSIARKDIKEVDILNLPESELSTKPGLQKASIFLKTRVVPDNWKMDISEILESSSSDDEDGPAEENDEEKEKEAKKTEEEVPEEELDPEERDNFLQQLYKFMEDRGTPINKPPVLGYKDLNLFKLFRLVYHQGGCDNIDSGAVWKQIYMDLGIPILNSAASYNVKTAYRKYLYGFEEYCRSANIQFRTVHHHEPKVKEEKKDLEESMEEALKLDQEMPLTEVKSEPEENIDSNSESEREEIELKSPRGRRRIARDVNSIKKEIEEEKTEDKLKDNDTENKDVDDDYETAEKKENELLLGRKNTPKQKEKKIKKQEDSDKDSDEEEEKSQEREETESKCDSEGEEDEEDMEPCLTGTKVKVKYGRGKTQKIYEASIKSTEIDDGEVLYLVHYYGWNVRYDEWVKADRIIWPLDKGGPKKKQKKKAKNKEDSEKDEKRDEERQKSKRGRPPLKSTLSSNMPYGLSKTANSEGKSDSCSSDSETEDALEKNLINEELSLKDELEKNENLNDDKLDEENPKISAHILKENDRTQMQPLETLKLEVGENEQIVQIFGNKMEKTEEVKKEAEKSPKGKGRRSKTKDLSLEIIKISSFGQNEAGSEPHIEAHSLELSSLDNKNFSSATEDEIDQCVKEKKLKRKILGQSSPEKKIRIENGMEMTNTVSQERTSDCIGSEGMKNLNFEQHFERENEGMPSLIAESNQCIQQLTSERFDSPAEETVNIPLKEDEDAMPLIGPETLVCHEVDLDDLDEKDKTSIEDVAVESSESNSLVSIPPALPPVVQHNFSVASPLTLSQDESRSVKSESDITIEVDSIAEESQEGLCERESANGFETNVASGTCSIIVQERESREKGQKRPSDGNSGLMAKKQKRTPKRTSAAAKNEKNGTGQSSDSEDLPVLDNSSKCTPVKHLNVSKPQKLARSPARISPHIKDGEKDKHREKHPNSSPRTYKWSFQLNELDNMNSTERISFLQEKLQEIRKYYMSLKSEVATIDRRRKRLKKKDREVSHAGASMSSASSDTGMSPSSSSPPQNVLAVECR

T3: ALDOA 1-364 Glycolytic (domain begin residue: 1, domain end residue: 364), P04075
T3 chain: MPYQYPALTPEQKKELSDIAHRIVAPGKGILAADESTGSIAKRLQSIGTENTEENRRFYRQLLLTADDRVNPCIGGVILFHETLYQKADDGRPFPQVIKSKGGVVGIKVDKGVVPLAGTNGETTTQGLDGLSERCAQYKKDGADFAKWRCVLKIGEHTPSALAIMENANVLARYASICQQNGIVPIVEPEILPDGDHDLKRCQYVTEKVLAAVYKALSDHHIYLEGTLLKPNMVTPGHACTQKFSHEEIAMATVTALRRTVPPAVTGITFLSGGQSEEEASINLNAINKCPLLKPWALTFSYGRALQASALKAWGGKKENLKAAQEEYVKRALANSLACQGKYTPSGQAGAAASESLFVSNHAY

T4: BTN1A1 285-479 SPRY (domain begin residue: 285, domain end residue: 479), Q13410
T4 chain: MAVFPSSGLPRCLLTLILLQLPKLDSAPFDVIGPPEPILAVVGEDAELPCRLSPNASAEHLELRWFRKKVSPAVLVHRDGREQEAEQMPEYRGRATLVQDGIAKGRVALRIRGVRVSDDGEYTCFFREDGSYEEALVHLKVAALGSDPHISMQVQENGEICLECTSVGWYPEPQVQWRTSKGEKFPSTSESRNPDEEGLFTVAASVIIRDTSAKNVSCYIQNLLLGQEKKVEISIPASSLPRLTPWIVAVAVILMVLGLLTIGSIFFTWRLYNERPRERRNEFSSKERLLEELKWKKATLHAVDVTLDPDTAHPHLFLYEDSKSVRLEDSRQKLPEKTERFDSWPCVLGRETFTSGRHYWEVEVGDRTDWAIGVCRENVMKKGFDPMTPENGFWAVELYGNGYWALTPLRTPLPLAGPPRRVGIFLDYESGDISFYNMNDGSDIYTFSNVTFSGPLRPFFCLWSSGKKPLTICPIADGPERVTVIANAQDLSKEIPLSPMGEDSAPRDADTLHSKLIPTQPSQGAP

T5: CAPNS1 1-268 EF-hand_8+EF-hand_5 (domain begin residue: 1, domain end residue: 268), P04632
T5 chain: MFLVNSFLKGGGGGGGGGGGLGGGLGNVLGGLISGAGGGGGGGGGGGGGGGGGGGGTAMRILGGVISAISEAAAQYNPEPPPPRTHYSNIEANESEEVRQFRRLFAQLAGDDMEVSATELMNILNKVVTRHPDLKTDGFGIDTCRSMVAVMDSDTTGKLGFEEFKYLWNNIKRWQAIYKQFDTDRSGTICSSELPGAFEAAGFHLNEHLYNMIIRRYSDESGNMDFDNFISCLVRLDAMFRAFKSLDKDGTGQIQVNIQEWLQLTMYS

B1: unnamed (peptide)
chain: GDWEWVERWLEMHLLE
B2: unnamed (peptide)
chain: EQLEPWLMPGQSQLFG
B3: unnamed (peptide)
chain: PWDEIWEDMIEWPLPQ
B4: unnamed (peptide)
chain: IQKWMNFDDFATAVFH
B5: unnamed (peptide)
chain: WVMPGMEELNIFENMF
B6: unnamed (peptide)
chain: WTYESGEWNWYTEEKT
B7: unnamed (peptide)
chain: EFLWDPVQEMHVMVNE
B8: unnamed (peptide)
chain: DWWDMWAQGDILEIHS
B9: unnamed (peptide)
chain: VTVPPWLMEMIMELMQ
B10: unnamed (peptide)
chain: ISESQIAQFVMAWMQQ
B11: unnamed (peptide)
chain: FDFWQAREYHMLNMMA
B12: unnamed (peptide)
chain: WHVWDPVMEVFDWPEM
B13: unnamed (peptide)
chain: DWQYTYMPDMIPDWVM
B14: unnamed (peptide)
chain: LHSNLEEWLLEDLMMW
B15: unnamed (peptide)
chain: VNAHDMLEHWLYQDMI
B16: unnamed (peptide)
chain: NWLFLDPDYYNVHWPS
B17: unnamed (peptide)
chain: LSSLETYKNHGLMFMF

Molecular target: T1, CAPN2 513-700 EF-hand_8 (domain begin …
Assay: phage ELISA signal ratio (GST-PRM binding over GST background); higher = stronger binding of peptide-phage to the PRM
Protocol: (§1)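 Phage-displayed random hexadecapeptides (Cys-free, flanked by invariant Gly linkers, fused to the M13 P8 major coat protein) were selected over 5 rounds against GST-fused human PRM domains. Individual clones from rounds 4-5 were tested by phage ELISA, and positive clones binding the target but not GST were sequenced. Values are the ELISA signal ratio of target over background (GST); the background signal is given separately.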

Row | Binder | phage ELISA signal ratio
1 | B1 | 12.6
2 | B9 | 5.99
3 | B10 | 22.5

Molecular target: T2, ARID4A 568-634 Tudor-knot (domain begin …
Assay: as above
Protocol: as §1

Row | Binder | phage ELISA signal ratio
4 | B2 | 9.13
5 | B3 | 9.72
6 | B5 | 3.49
7 | B8 | 11.5

molecular target: CBX3 109-173 Chromo_shadow (domain begin residue: 109, domain end residue: 173), Q13185; assay: as above
Sequence (Q13185 whole entry): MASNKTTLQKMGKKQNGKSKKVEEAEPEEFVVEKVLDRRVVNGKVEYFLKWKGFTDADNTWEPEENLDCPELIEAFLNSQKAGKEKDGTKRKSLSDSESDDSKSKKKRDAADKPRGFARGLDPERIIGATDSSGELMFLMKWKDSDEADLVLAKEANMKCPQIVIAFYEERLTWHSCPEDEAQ
Protocol: as §1

Row | Binder | phage ELISA signal ratio
8 | B4 | 11.5
9 | B16 | 3.29

Molecular target: T3, ALDOA 1-364 Glycolytic (domain begin …
Assay: as above
Protocol: as §1

Row | Binder | phage ELISA signal ratio
10 | B6 | 23.9
11 | B7 | 5.28
12 | B12 | 18.1

Molecular target: T4, BTN1A1 285-479 SPRY (domain begin …
Assay: as above
Protocol: as §1

Row | Binder | phage ELISA signal ratio
13 | B11 | 10.3
14 | B13 | 20.7
15 | B17 | 22.5

Molecular target: T5, CAPNS1 1-268 EF-hand_8+EF-hand_5 …
Assay: as above
Protocol: as §1

Row | Binder | phage ELISA signal ratio
16 | B14 | 18.9
17 | B15 | 28.3
